Holding throughout (assay): DAPPL (digital affinity profiling via proximity ligation, sequencing); 10 mM Tris-HCl pH 7.5, 50 mM NaCl, 1 mM DTT, 4% glycerol, room temperature, 30 min; GST-TFs on glutathione beads, 16-mer random dsDNA library, 0.1% formaldehyde crosslink after washing; high values mean tight binding
Experiment [1] has as its target T1, FEV (Homo sapiens, UniProt Q99581 1-238).
T1 sequence: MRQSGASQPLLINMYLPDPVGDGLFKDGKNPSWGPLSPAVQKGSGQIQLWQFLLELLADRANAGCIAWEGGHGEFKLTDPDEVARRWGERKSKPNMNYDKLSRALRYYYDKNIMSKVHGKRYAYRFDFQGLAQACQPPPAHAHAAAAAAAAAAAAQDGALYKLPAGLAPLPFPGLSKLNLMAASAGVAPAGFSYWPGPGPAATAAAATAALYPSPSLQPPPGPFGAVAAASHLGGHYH
The settings on record: protein: recombinant; tags: N-terminal GST; dsDNA, one strand shown. Put shortly: (§1)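 Yeast served to express human transcription factors as GST fusions, which were then captured on glutathione beads and labelled with DNA barcodes. Pooled with a tag-only sample, they were incubated with 200 nmole of a 16-mer random double-stranded DNA library for 30 min at room temperature in Tris/NaCl/DTT/glycerol buffer, washed, crosslinked with 0.1% formaldehyde, ligated by proximity, amplified by PCR and sequenced. Dividing each hexamer's read frequency for a factor by its frequency for the tag-only sample gives the binding signal.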

Experiment [2] addresses ETV5 (Homo sapiens, UniProt P41161 1-510). The following applies: protein: recombinant; tags: N-terminal GST; dsDNA, one strand shown. Put shortly: as §1
Experiment [3] has as its target HSF1 (Homo sapiens, UniProt Q00613 1-529). The settings on record: protein: recombinant; tags: N-terminal GST; chain copies: 3; dsDNA, one strand shown. Put shortly:
as §1

For experiment [4], the target named is T2, SPIC (Homo sapiens, UniProt Q8N5J4 1-248).
T2 sequence: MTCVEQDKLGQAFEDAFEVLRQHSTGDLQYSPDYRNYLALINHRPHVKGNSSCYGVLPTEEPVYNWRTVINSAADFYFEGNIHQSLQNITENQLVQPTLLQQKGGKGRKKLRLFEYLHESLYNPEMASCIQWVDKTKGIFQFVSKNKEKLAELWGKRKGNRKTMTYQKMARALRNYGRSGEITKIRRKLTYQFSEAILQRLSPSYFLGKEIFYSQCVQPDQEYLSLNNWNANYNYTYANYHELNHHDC
The following applies: protein: recombinant; tags: N-terminal GST; dsDNA, one strand shown. Put shortly:
as §1

For experiment [5], the target named is ELF4 (Homo sapiens, UniProt Q99607 1-663). The following applies: protein: recombinant; tags: N-terminal GST; dsDNA, one strand shown. Put shortly:
as §1

Experiment [6] deals with T3, ELK4 (Homo sapiens, UniProt P28324-2 1-405).
T3 sequence: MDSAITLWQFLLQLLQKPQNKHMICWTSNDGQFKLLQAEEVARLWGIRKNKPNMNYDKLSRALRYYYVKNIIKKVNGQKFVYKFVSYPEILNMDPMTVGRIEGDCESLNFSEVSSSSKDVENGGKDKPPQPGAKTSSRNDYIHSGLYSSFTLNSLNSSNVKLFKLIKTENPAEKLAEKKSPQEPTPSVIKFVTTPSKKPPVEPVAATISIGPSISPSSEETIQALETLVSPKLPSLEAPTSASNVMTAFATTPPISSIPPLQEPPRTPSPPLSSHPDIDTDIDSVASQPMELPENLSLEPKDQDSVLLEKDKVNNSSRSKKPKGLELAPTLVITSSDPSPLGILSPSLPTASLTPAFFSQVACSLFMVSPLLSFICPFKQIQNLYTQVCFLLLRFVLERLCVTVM
The following applies: protein: recombinant; tags: N-terminal GST; dsDNA, one strand shown. Put shortly:
as §1

In experiment [7] the target is T4, ETV2 (Homo sapiens, UniProt O00321 1-342).
T4 sequence: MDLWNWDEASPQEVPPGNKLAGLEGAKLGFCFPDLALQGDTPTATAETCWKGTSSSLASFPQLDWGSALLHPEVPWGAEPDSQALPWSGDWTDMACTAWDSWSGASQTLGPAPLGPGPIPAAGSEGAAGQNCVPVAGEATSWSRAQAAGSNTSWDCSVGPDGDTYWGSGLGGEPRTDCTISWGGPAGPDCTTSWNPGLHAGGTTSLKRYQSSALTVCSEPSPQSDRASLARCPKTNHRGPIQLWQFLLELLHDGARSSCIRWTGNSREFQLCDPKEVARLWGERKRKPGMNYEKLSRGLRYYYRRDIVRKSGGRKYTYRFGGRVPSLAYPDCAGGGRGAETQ
The following applies: protein: recombinant; tags: N-terminal GST; dsDNA, one strand shown. Put shortly:
as §1

For experiment [8], the target named is T5, ELF3 (Homo sapiens, UniProt P78545 1-371).
T5 sequence: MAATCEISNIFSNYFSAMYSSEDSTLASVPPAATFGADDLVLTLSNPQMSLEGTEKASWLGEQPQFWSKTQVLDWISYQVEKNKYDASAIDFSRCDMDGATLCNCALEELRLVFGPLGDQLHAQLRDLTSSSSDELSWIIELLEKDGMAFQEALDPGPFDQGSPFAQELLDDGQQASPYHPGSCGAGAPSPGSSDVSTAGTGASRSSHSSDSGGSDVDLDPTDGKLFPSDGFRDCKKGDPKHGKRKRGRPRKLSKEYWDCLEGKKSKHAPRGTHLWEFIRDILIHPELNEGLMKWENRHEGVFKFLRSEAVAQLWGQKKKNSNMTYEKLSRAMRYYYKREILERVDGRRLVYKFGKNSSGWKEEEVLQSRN
The settings on record: protein: recombinant; tags: N-terminal GST; dsDNA, one strand shown. Put shortly:
as §1

The target in experiment [9] is CRX (Homo sapiens, UniProt O43186 1-299). The settings on record: protein: recombinant; tags: N-terminal GST; dsDNA, one strand shown. Put shortly:
as §1

Experiment [10] deals with ETV1 (Homo sapiens, UniProt P50549 1-477). The settings on record: protein: recombinant; tags: N-terminal GST; dsDNA, one strand shown. Put shortly:
as §1

For experiment [11], the target named is T6, ERF (Homo sapiens, UniProt P50548 1-548).
T6 sequence: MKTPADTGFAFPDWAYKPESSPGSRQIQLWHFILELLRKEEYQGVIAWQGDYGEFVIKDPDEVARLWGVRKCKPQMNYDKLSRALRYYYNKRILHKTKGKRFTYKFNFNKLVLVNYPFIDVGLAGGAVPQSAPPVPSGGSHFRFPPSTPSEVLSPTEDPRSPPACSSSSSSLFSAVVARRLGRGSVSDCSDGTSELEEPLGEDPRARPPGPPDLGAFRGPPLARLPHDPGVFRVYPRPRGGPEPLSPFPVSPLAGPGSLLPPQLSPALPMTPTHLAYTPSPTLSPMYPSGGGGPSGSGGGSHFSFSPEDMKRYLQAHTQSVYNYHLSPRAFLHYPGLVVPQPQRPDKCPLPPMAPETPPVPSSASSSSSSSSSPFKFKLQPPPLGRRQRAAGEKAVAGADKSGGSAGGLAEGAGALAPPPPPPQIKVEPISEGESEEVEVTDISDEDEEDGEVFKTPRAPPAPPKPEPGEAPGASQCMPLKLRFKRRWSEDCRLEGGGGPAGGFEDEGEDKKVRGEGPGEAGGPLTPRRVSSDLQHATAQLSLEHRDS
The following applies: protein: recombinant; tags: N-terminal GST; dsDNA, one strand shown. Put shortly:
as §1

Experiment [12] has as its target T7, ETV3L (Homo sapiens, UniProt Q6ZN32 1-361).
T7 sequence: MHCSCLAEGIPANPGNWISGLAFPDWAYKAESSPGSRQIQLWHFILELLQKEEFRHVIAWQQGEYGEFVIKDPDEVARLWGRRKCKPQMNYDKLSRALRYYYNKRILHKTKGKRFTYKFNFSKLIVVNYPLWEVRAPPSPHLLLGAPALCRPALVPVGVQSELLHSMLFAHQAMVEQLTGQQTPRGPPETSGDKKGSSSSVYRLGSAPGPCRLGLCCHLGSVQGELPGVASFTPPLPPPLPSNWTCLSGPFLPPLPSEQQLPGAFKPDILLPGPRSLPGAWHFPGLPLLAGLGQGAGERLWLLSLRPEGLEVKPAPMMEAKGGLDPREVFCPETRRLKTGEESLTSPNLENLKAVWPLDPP
The following applies: protein: recombinant; tags: N-terminal GST; dsDNA, one strand shown. Put shortly:
as §1

Experiment [13] has as its target T8, ETS2 (Homo sapiens, UniProt P15036 1-469).
T8 sequence: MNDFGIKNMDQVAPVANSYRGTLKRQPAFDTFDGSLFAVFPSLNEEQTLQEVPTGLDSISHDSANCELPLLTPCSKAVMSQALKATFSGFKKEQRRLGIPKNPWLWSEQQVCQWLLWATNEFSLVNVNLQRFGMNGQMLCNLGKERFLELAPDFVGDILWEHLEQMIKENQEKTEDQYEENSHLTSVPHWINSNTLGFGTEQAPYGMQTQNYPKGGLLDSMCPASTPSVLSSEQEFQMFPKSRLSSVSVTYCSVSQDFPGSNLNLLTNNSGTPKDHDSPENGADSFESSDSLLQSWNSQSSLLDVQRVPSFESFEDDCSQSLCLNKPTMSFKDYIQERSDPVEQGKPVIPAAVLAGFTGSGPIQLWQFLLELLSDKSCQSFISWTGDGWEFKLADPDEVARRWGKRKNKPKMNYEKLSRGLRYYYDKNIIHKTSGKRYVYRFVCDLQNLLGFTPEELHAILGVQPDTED
The settings on record: protein: recombinant; tags: N-terminal GST; dsDNA, one strand shown. Put shortly:
as §1

Experiment [14] has as its target T9, SPDEF (Homo sapiens, UniProt O95238 1-335).
T9 sequence: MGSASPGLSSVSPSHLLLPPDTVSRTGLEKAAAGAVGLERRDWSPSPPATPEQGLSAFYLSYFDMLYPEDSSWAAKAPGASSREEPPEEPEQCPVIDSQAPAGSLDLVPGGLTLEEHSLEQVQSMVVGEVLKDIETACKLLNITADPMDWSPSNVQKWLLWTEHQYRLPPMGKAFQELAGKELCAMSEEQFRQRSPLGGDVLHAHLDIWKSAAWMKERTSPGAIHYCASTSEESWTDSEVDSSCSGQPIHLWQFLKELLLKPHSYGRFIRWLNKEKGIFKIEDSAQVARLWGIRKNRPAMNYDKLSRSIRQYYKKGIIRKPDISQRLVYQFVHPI
The following applies: protein: recombinant; tags: N-terminal GST; dsDNA, one strand shown. Put shortly:
as §1

Experiment [15] has as its target T10, ETV7 (Homo sapiens, UniProt Q9Y603 1-341).
T10 sequence: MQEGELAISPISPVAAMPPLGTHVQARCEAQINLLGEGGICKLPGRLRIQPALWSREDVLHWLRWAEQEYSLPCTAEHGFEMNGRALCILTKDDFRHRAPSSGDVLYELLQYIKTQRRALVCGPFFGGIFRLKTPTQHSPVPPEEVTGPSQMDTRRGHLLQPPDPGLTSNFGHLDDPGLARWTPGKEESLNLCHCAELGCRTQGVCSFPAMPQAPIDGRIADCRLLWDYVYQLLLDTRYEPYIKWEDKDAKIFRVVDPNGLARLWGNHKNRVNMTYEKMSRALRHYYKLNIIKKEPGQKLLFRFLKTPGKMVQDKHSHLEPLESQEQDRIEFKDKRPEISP
The following applies: protein: recombinant; tags: N-terminal GST; dsDNA, one strand shown. Put shortly: as §1

Experiment [16] deals with T11, ELF5 (Homo sapiens, UniProt Q9UKW6-2 1-255).
T11 sequence: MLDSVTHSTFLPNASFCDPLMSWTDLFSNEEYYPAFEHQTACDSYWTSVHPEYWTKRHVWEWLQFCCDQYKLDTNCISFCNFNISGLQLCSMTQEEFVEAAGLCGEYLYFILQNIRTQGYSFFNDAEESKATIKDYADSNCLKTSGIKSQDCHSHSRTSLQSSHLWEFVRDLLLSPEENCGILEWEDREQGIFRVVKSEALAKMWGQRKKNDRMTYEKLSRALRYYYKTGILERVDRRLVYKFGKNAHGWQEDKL
The following applies: protein: recombinant; tags: N-terminal GST; dsDNA, one strand shown. Put shortly:
as §1

The target in experiment [17] is T12, ETV3 (Homo sapiens, UniProt P41162-2 1-143).
T12 sequence: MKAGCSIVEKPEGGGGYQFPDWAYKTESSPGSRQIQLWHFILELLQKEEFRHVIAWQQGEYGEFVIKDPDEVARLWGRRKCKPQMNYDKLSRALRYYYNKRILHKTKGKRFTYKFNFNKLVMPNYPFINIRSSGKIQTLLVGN
The settings on record: protein: recombinant; tags: N-terminal GST; dsDNA, one strand shown. Put shortly: as §1

The target in experiment [18] is ETV6 (Homo sapiens, UniProt P41212 1-452). The following applies: protein: recombinant; tags: N-terminal GST; dsDNA, one strand shown. Put shortly: as §1
Chain of ETV6 (P41212 whole entry): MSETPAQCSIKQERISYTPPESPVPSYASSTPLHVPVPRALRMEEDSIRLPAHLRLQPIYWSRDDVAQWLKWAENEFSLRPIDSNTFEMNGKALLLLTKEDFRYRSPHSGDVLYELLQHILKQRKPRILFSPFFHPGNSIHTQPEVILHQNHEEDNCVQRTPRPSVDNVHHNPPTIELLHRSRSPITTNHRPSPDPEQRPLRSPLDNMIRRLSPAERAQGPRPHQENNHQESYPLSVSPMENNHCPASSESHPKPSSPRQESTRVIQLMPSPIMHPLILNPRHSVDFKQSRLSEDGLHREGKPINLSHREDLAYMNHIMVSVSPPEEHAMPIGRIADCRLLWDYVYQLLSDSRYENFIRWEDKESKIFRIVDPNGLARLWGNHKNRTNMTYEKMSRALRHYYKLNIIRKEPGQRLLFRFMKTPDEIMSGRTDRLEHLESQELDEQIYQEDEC

Chain of ETV5 (P41161 whole entry): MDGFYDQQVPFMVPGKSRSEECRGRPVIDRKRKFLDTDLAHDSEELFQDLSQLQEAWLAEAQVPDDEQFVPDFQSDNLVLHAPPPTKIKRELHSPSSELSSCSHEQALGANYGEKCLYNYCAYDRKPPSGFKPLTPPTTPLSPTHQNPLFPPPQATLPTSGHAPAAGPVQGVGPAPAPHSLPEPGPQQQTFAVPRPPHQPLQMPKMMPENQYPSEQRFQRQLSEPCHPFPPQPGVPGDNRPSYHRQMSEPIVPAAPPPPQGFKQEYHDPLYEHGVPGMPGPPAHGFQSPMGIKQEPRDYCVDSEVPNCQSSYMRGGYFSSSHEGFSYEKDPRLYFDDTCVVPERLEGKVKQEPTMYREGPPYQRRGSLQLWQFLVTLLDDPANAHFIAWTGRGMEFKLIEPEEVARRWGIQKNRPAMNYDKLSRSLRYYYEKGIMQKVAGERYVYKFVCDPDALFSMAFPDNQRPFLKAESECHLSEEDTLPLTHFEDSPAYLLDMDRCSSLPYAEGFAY
Chain of ETV1 (P50549 whole entry): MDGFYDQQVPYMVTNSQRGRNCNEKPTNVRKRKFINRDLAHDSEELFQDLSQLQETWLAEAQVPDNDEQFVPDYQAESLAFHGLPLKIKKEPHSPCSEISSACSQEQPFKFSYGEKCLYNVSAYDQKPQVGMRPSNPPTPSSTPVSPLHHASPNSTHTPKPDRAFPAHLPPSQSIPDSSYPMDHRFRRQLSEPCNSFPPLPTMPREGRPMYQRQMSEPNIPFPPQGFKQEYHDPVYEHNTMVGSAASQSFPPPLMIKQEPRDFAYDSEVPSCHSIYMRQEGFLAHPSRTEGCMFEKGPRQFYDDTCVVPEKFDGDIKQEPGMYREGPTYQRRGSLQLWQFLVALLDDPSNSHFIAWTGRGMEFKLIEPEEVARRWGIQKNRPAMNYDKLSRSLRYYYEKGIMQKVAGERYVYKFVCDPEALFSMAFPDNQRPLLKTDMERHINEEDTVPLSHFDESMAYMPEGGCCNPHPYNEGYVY
Chain of ELF4 (Q99607 whole entry): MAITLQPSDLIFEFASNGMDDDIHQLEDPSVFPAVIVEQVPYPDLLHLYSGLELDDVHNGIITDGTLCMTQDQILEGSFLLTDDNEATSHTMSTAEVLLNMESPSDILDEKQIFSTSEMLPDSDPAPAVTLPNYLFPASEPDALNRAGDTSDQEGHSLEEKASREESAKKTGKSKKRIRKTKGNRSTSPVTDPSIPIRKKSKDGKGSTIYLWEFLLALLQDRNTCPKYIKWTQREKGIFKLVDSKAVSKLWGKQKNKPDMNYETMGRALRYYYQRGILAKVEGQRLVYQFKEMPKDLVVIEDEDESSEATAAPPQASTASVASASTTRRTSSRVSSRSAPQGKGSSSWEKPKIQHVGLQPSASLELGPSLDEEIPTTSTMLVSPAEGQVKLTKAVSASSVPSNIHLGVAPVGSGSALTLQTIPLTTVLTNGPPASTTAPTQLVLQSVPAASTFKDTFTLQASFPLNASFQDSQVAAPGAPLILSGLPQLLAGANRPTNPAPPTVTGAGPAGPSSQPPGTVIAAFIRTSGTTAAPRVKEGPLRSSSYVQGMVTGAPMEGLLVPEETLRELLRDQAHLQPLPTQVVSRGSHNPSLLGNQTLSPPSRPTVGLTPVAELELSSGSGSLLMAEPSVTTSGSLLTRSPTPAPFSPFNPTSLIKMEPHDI
Chain of CRX (O43186 whole entry): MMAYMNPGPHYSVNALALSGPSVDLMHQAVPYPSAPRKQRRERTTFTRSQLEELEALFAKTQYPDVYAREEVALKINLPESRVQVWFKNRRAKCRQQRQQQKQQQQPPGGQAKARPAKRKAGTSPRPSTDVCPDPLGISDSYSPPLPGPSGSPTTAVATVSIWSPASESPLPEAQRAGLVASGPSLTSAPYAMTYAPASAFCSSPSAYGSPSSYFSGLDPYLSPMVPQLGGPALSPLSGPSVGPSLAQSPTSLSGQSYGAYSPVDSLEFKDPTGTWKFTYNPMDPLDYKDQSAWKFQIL
Chain of HSF1 (Q00613 whole entry): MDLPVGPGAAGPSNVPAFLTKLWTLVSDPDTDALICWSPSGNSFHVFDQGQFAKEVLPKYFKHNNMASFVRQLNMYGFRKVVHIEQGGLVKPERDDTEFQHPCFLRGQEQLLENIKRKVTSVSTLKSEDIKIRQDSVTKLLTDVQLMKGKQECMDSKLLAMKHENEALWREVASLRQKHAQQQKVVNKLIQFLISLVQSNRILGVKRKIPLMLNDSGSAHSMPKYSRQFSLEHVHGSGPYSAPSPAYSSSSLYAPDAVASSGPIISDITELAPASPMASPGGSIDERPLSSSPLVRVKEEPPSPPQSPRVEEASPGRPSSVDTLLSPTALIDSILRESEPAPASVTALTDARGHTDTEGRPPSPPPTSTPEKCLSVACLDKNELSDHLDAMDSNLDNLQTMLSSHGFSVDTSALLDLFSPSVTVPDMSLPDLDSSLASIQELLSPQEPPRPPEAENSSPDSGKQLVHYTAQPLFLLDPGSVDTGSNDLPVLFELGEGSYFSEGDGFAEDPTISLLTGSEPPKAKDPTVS

Consider TACAGA, for which the binding signal in experiment [1] was 1.13 fold enrichment (6-mer frequency, TF over GST control); in experiment [2] it was 1.12 fold enrichment (6-mer frequency, TF over GST control); in experiment [3], 1.28 fold enrichment (6-mer frequency, TF over GST control); in [4], 1.25 fold enrichment (6-mer frequency, TF over GST control); in experiment [5], 1.13 fold enrichment (6-mer frequency, TF over GST control); in [6], 1.1 fold enrichment (6-mer frequency, TF over GST control). Besides, the binding signal in experiment [7] was 1.25 fold enrichment (6-mer frequency, TF over GST control); in [8], 1.11 fold enrichment (6-mer frequency, TF over GST control); in experiment [9], 1.25 fold enrichment (6-mer frequency, TF over GST control); in experiment [10] it was 1.16 fold enrichment (6-mer frequency, TF over GST control); in experiment [11] it was 1.13 fold enrichment (6-mer frequency, TF over GST control); in experiment [12], 1.04 fold enrichment (6-mer frequency, TF over GST control). The binding signal in experiment [13] is 1.14 fold enrichment (6-mer frequency, TF over GST control); in experiment [14], 1.16 fold enrichment (6-mer frequency, TF over GST control); in experiment [15] it was 1.18 fold enrichment (6-mer frequency, TF over GST control); in experiment [16], 1.11 fold enrichment (6-mer frequency, TF over GST control); in experiment [17] it was 1.1 fold enrichment (6-mer frequency, TF over GST control); in experiment [18], 1.1 fold enrichment (6-mer frequency, TF over GST control).

The values are drawn from article PMC7862700, “An all-to-all approach to the identification of sequence-specific readers for epigenetic DNA modifications on cytosine”.
